# Results taken from ChEMBL document CHEMBL3988442, “University of Dundee, Small-Polar-MMV Screening Library” (2021).
# Molecular target: Shiga toxin 2 (Escherichia coli O157:H7) (UniProt P09385+P09386)
# Assay: E. coli 0.157:H7 Shiga Toxin SOP - stx2 screening assay
# Type: functional
# Parameters: scale not given: direction of the effect not stated beside the values
# Details: 30 µM
row,SMILES,Percent Effect [%]
1,Cn1ccc(CN2CCC(CCc3ccc(O)cc3)CC2)cc1=O,-46.5
2,O=C(COCc1nc(-c2ccncc2)no1)N1CCCCCC1,-22.7
3,CN(C)C(=O)CS(=O)(=O)Cc1cc(Cl)c2c(c1)OCO2,25.6
4,Cn1nccc1C1CCN(Cc2csc(-c3ncccn3)n2)CC1,-10.6
5,O=C(c1cccn2ccnc12)N1CCCN(c2cccnn2)CC1,22.9
6,O=C1COc2cc(C(=O)NS(=O)(=O)c3ccccc3F)ccc2N1,0.482
7,Cn1ccc(NC(=O)Cc2cccc(F)c2)n1,-9.92
8,O=C(c1ccnnc1)N1C[C@H]2CCC[C@@]2(COCC2CCOCC2)C1,-0.366
9,Cn1cc(CN2C[C@@H]3COC[C@]3(C(=O)NCc3ccccn3)C2)cn1,-15
10,Cc1ccc(S(=O)(=O)N2C[C@H]3C[C@H](NC(=O)c4ccnn4C)[C@H]3C2)cc1,8.81
11,O=C1[C@H]2CC[C@H](CN(Cc3ccccc3OC(F)F)C2)N1CC1CC1,7.93
12,CC(C1CC1)N(C)C(=O)c1cnc(-c2ccc3c(c2)OCO3)s1 (centres undefined),-42.7
13,O=S(=O)(CCCN1CCCC1Cn1cccn1)c1ccccc1 (centres undefined),-4.23
14,Cc1ccc(C(=O)N2CCC(Oc3ccc(F)cc3F)CC2)c(=O)[nH]1,30.4
15,c1cnnc(N2CCCC2CNCc2cc[nH]n2)c1 (centres undefined),-20
16,CC(C)CN1Cc2c(C(=O)N(C)C)ncn2-c2ccccc2S1(=O)=O,4.89
17,O=C(CSC1=NS(=O)(=O)c2cc(F)ccc2N1)c1ccc(Cl)cc1,-0.176
18,O=C(c1ccco1)N1CCOCC2(C1)CN(c1ccccc1)C(=O)CO2 (centres undefined),2.61
19,Oc1nc(N2CCOCC2)nc2c1CCN(Cc1cccnc1)CC2,-13.5
